Reference: PubChem BioAssay AID504521 (NMMLSC, 2011)
The other results are listed elsewhere or left out. Calls of active or inactive are those of the source.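 The calls were made as follows: active = compounds whose bead fluorescence drops by more than 37 kMESF across the dose range, marking them as dye quenchers; inactive = the rest.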

Test: quenching of fluorescent RNA aptamer on beads, dose response, artefact control for GRK2 RNA aptamer inhibitor project, biochemical, cherry pick 1, bead-based flow cytometry (AID 504521)
Conditions: stronger effect = higher value

Fluorescence change (kMESF span), inactive:
CCN1/C(=C\c2ccc3ccccc3[n+]2CC)Sc2cc(C)ccc21 8.1 kMESF
CCN1/C(=C/c2ccc3ccc(C)cc3[n+]2CC)Sc2ccccc21 -1.6 kMESF
O=C(CCS(=O)(=O)c1ccc(Br)cc1)NCCc1ccc(Cl)cc1 10.9 kMESF
COc1ccc(N2CCN(C(CNS(=O)(=O)c3ccc(C)cc3)c3ccccc3)CC2)cc1 (stereo not given) 7.4 kMESF
C=C(C)C(=O)Nc1cccc(C2=NOC3(C2)C[C@H](C(N)=O)N(C(=O)C(c2ccccc2)c2ccccc2)C3)c1 (stereo not given in full) -3.5 kMESF
